# Measurements reported in PubChem BioAssay (Tox21).
# Several values for one entry are separate records, joined by “and”; a condition that tells them apart may be missing. Identical values can stand only once. Activity calls are given as the source filed them. Where a call stands in place of a potency, no number is given. Unless noted, calls follow the shape of the dose curve; as a rule, active = well fitted curve in the direction sought with a large enough effect in the repeat runs; inconclusive = weak or mixed curves; inactive = no such curve, though single readings can be large; an effect the other way counts as inactive or inconclusive.
# How the values were obtained:
# [1] = qHTS assay to identify small molecule antagonists of the glucocorticoid receptor (GR) signaling pathway - cell viability counter screen (AID 720693); also: nearly all actives have a fitted effect of over 55% in size
# [2] = qHTS assay for identifying genotoxic compounds that show differential cytotoxicity against isogenic chicken DT40 cell lines with known DNA damage response pathways - Rad54/Ku70 mutant cell line (AID 743015); also: nearly all actives have a fitted effect of over 60% in size; also: potency is read from the fitted curve at half-maximal effect
# [3] = qHTS assay to identify small molecule antagonists of the androgen receptor (AR) signaling pathway - cell viability counter screen (AID 743033; also: nearly all actives have a fitted effect of over 45% in size; also: potency is read from the fitted curve at half-maximal effect)
# [4] = qHTS assay to identify small molecule antagonists of the androgen receptor (AR) signaling pathway using the MDA cell line - cell viability counter screen (AID 743041; also: nearly all actives have a fitted effect of over 45% in size)
# Procedure, shortened: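 Compound exposure lasted 16 h at 37C in MDA-kb2 AR-luc cells stimulated with R1881. Protease-based CellTiter-Fluor reagent was applied for the final 30 min and fluorescence measured.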
# [5] = qHTS assay to identify small molecule antagonists of the thyroid receptor (TR) signaling pathway - cell viability counter screen (AID 743064); also: nearly all actives have a fitted effect of over 50% in size; also: potency is read from the fitted curve at half-maximal effect
# Procedure, shortened: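 GH3.TRE-Luc cells, 4 h pre-plating; cpd + T3 1 nM final; 37 °C 23.5 h; CellTiter-Fluor 30 min; fluorescence read.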
# [6] = qHTS assay to identify small molecule antagonists of the estrogen receptor alpha (ER-alpha) signaling pathway - cell viability counter screen (AID 743074; calls by dose curve; also: nearly all actives have a fitted effect of over 45% in size; also: potency is read from the fitted curve at half-maximal effect)
# [7] = qHTS assay to identify small molecule antagonists of the estrogen receptor alpha (ER-alpha) signaling pathway using the BG1 cell line - cell viability counter screen (AID 743081);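 also: compound given together with 17beta-estradiol as the ER stimulus; nearly all actives have a fitted effect of over 45% in size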; also: potency is read from the fitted curve at half-maximal effect
# [8] = target: Aromatase (Homo sapiens) (UniProt P11511); assay: qHTS assay to identify aromatase inhibitors (AID 743083); also: series mostly up to about 70 µM; nearly all actives have a fitted effect of over 55% in size
# [9] = qHTS assay for identifying genotoxic compounds that show differential cytotoxicity against isogenic chicken DT40 cell lines with known DNA damage response pathways - Rev3 mutant cell line (AID 743014); also: nearly all actives have a fitted effect of over 55% in size; also: potency is read from the fitted curve at half-maximal effect
# [10] = qHTS assay to identify small molecule antagonists of the thyroid receptor (TR) signaling pathway (AID 743065); also: nearly all actives have a fitted effect of over 55% in size; also: potency is read from the fitted curve at half-maximal effect
# Procedure, shortened: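 GH3.TRE-Luc rat pituitary cells (two TREs driving luciferase) were dosed with compound, then stimulated with 1 nM T3 (final) for 23.5 h at 37 C. ONE-Glo luminescence was the read-out, with CellTiter-Fluor fluorescence as the cytotoxicity counter-screen.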
# [11] = test system: thyroid hormone receptor (rat, GH3 cells); assay: qHTS assay to identify small molecule agonists of the thyroid receptor (TR) signaling pathway (AID 743066; calls by dose curve)
# [12] = target: Estrogen receptor (Homo sapiens) (UniProt P03372); assay: qHTS assay to identify small molecule agonists of the estrogen receptor alpha (ER-alpha) signaling pathway (AID 743075; calls by dose curve)
# [13] = target: Estrogen receptor (Homo sapiens) (UniProt P03372); assay: qHTS assay to identify small molecule agonists of the estrogen receptor alpha (ER-alpha) signaling pathway using the BG1 cell line (AID 743079); also: nearly all actives have a fitted effect of over 20% in size
# [14] = qHTS assay for identifying genotoxic compounds that show differential cytotoxicity against isogenic chicken DT40 cell lines with known DNA damage response pathways - wild type cell line (AID 743012); also: nearly all actives have a fitted effect of over 60% in size; also: potency is read from the fitted curve at half-maximal effect
# Procedure, shortened: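 Endpoint: CellTiter-Glo luminescence, 30 min RT. Cells: wild type DT40, 300/well. Exposure: compounds in DMSO, 40 h, 37 C/5% CO2, after ~0.5 h pre-incubation.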
# [15] = target: Estrogen receptor (Homo sapiens) (UniProt P03372); assay: qHTS assay to identify small molecule antagonists of the estrogen receptor alpha (ER-alpha) signaling pathway (AID 743069; active = well fitted curve in the direction sought with a large enough effect in the signal ratio in the repeat runs, not every such curve was filed as active; inconclusive = weak or mixed curves, or effect the other way; inactive = no such curve, though single readings can be large or run the other way; the % refers to the signal ratio; also: potency is read from the fitted curve at half-maximal effect)
# Procedure, shortened: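 In this cell-based reporter format, GripTite HEK293 cells harbouring ER-alpha-UAS-bla were grown overnight with 2% charcoal-stripped FBS, dosed with DMSO-dissolved compounds, then challenged with 17beta-estradiol. After 18 hr at 37C, beta-lactamase activity was detected by FRET fluorescence.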
# [16] = qHTS assay to identify small molecule antagonists of the estrogen receptor alpha (ER-alpha) signaling pathway using the BG1 cell line (AID 743080; calls by dose curve;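 also: BG1 cells stimulated with 17beta-estradiol alongside compound; series mostly up to about 70 µM; nearly all actives have a fitted effect of over 25% in size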)
# Procedure, shortened: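 BG1-Luc-4E2 cells (endogenous full-length ER-alpha, stable 4×ERE-luciferase) were starved 5 days in phenol-red-free medium with 10% charcoal-stripped FBS, plated 24 h, then given compound plus 17beta-estradiol for 21.5 h at 37 C; ONE-Glo luminescence read after 30 min.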
# [17] = target: Androgen receptor (Homo sapiens) (UniProt P10275); assay: qHTS assay to identify small molecule antagonists of the androgen receptor (AR) signaling pathway (AID 743035; active = well fitted inhibition curve with a large enough effect in the signal ratio in the repeat runs, not every such curve was filed as active; inconclusive = weak or mixed curves, or effect the other way; inactive = no such curve, though single readings can be large or run the other way; the % refers to the signal ratio; also: potency is read from the fitted curve at half-maximal effect)
# Procedure, shortened: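 R1881 agonist challenge of a HEK293 UAS-beta-lactamase AR reporter line in the presence of compound (16 h, 37C); signal taken as FRET fluorescence after 2 h with LiveBLAzer B/G substrate at room temperature.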
# [18] = target: Androgen receptor (Homo sapiens) (UniProt P10275); assay: qHTS assay to identify small molecule agonists of the androgen receptor (AR) signaling pathway (AID 743036; active = well fitted activation curve with a large enough effect in the signal ratio in the repeat runs, with a control signal flat, not every such curve was filed as active; inconclusive = weak or mixed curves, or effect the other way; inactive = no such curve, though single readings can be large or run the other way; the % refers to the signal ratio)
# Procedure, shortened: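 AR-bla HEK293 cells, 2,000/well; 4 h preincubation 37C/5% CO2; compound (DMSO) 16 h at 37C; LiveBLAzer B/G FRET substrate 2 h RT; fluorescence intensity read-out.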
# [19] = target: Androgen receptor (Homo sapiens) (UniProt P10275); assay: qHTS assay to identify small molecule agonists of the androgen receptor (AR) signaling pathway using the MDA cell line (AID 743040; also: nearly all actives have a fitted effect of over 20% in size; also: potency is read from the fitted curve at half-maximal effect)
# Procedure, shortened: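 Testing was done with the MDA-kb2 AR-luc line, a human breast carcinoma stably transfected with MMTV-luciferase containing AR and GR response elements. Cells were exposed 16 h at 37C before ONE-Glo luminescence detection.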
# [20] = target: Androgen receptor (Homo sapiens) (UniProt P10275); assay: qHTS assay to identify small molecule antagonists of the androgen receptor (AR) signaling pathway using the MDA cell line (AID 743042; also: nearly all actives have a fitted effect of over 55% in size; also: potency is read from the fitted curve at half-maximal effect)
# Procedure, shortened: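 MDA-kb2 breast carcinoma cells carrying MMTV-luciferase (AR/GR responsive) were co-treated with compounds and the agonist R1881 for 16 h at 37C. Inhibition read as ONE-Glo luminescence; CellTiter-Fluor fluorescence measured in parallel for cytotoxicity.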
# Androgen receptor (Homo sapiens), sequence (P10275 whole entry, looked up): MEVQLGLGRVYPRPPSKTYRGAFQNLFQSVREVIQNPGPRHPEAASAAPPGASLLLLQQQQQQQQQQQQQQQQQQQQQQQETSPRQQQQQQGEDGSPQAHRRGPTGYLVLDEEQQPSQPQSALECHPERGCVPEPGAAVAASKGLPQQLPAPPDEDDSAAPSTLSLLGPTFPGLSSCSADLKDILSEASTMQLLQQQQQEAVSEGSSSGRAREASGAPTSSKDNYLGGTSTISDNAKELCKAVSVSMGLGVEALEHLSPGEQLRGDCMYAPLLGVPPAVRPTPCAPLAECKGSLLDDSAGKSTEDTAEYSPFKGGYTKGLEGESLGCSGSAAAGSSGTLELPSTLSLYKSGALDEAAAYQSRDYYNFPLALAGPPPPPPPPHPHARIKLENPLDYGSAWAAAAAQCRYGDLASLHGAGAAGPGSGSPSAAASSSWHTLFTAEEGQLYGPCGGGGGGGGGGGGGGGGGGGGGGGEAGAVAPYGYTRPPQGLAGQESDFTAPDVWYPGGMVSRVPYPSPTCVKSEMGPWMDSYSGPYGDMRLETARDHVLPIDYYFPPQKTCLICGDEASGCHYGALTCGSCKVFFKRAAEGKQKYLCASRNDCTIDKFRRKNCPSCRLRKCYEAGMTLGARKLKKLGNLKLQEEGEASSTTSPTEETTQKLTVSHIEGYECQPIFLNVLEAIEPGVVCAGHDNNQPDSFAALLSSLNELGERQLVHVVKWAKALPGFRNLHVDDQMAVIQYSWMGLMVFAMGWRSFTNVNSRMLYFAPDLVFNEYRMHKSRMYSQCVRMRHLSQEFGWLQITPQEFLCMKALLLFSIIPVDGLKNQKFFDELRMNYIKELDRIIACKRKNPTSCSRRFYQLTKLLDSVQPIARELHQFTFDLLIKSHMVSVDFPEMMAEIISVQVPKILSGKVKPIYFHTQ
# Estrogen receptor (Homo sapiens), sequence (P03372 whole entry, looked up): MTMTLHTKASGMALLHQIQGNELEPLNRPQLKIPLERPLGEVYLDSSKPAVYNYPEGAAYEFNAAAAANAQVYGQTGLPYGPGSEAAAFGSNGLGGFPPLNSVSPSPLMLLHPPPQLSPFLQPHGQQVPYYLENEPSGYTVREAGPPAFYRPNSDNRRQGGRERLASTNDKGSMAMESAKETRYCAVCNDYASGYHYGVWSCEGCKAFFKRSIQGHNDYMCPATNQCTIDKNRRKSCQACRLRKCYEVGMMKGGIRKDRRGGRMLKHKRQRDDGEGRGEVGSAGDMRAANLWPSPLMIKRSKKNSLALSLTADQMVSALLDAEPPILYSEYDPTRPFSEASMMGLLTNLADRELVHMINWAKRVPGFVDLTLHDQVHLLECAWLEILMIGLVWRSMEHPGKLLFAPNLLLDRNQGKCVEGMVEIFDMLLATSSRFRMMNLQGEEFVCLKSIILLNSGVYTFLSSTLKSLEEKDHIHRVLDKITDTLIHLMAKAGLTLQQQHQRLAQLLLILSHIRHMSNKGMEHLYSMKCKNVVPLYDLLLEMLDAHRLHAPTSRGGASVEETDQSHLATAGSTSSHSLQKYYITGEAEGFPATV
# Aromatase (Homo sapiens), sequence (P11511 whole entry, looked up): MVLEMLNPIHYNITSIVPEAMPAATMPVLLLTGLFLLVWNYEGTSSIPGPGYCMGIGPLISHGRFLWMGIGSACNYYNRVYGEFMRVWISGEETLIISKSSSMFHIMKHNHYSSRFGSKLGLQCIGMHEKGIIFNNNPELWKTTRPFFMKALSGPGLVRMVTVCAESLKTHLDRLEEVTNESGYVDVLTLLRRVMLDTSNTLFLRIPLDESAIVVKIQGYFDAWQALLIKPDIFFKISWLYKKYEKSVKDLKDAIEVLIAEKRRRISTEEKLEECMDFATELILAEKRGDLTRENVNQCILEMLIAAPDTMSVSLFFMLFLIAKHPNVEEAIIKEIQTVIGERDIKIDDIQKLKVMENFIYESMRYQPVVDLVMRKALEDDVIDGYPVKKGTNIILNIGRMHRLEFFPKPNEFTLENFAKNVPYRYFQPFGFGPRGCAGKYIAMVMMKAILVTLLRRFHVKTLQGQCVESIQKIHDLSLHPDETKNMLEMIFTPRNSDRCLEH
Structure (SMILES),Potency [1],Potency [2],Potency [3],Potency [4],Potency [5],Potency [6],Potency [7],Potency [8],Potency [9],Potency [10],Potency [11],Potency [12],Potency [13],Potency [14],Potency [15],Potency [16],Potency [17],Potency [18],Potency [19],Potency [20]
CCN(CC)CCOC(=O)C(Cc1cccc2ccccc12)CC1CCCO1 (stereo not given),inactive,inactive,inactive,inactive,inactive,inactive,inactive,inactive,–,–,–,–,–,–,–,–,–,–,–,–
CCCCCCCCCCCC(=O)OC[C@@H](O)[C@H]1OC[C@H](OCCO)[C@H]1OCCO,inactive,–,–,inactive,inactive,inactive,inactive,–,53.2 µM (active),inactive,inactive,inactive,inactive,–,–,–,–,–,–,–
COC(C)OC,–,inactive,inactive,inactive,inactive,inactive,inactive,inactive,inactive,inactive,inactive,inactive,inactive,inactive,inactive,inactive,–,–,–,–
Cc1cc(C(=O)O)ccc1[N+](=O)[O-],–,inactive,inactive,inactive,inactive,inactive,inactive,inactive,–,inactive,inactive,inactive,inactive,inactive,–,inactive,–,–,–,–
CCC(C)(C)CC,inactive,–,–,–,–,inactive,inactive,–,–,inactive,inactive,–,–,–,–,–,–,–,–,–
C[N+]1(C)CCC(OC(=O)C(O)(c2ccccc2)C2CCCC2)C1 (stereo not given),inactive,–,inactive,inactive,inactive,–,inactive,–,–,–,–,inactive,inactive,–,inactive,inactive,–,–,–,–
Cc1ccc(N=Nc2c(O)c(C(=O)O)cc3ccccc23)c(S(=O)(=O)O)c1,inactive,13.3 µM (active),inactive,inactive,26.5 µM (active),inactive,16.7 µM (active),inactive,–,–,inactive,–,–,–,–,–,–,–,–,–
CCc1cc(C2=C(C(=O)O)N(c3ccccc3C(F)(F)F)S(=O)(=O)c3ccccc32)cc2c1OCO2,inactive,–,inactive,inactive,2.41 µM (active),inactive,–,–,–,inactive,inactive,–,–,–,–,–,–,–,–,–
CN1CCC(=C2c3ccccc3Sc3ccccc32)CC1,–,8.41 µM (active),23.9 µM (active),–,5.96 µM (active),–,–,–,5.96 µM (active),8.41 µM (active),–,–,inactive,5.31 µM (active),–,–,26.8 µM (active),inactive,inactive,29.8 µM (active)
O=S(c1cc(Cl)cc(Cl)c1O)c1cc(Cl)cc(Cl)c1O,–,–,inactive,inactive,–,inactive,inactive,inactive,–,–,inactive,inactive,inactive,–,–,inactive,–,–,inactive,inactive
CCC(=O)O[C@]1(C(=O)CCl)[C@@H](C)C[C@H]2[C@@H]3CCC4=CC(=O)C=C[C@]4(C)[C@@]3(F)[C@@H](O)C[C@@]21C,–,29.8 µM (active),–,inactive,inactive,inactive,inactive,inactive,2.37 µM (active),inactive,inactive,inactive,inactive,13.3 µM (active),inactive,–,7.56 µM (active),–,0.0019 µM (active),inactive
C=C1C(=C/C=C2\CCC[C@]3(C)[C@@H]([C@H](C)/C=C/[C@@H](O)C4CC4)CC[C@@H]23)C[C@@H](O)C[C@@H]1O,–,13.3 µM (active),inactive,–,–,inactive,inactive,inactive,–,26.6 µM (active),–,inactive,inactive,11.9 µM (active),21.3 µM [inconclusive] (active),–,–,inactive,inactive,26.6 µM (active)
CCCCC(=O)OCC(=O)[C@H]1[C@H](C)C[C@H]2[C@@H]3C[C@H](F)C4=CC(=O)C=C[C@]4(C)[C@@]3(F)[C@@H](O)C[C@@]21C,inactive,–,inactive,inactive,inactive,–,inactive,inactive,–,–,inactive,inactive,inactive,–,–,–,–,–,0.0047 µM (active),inactive
C[N+](C)(C)CCOC(=O)CCC(=O)OCC[N+](C)(C)C,–,inactive,inactive,inactive,inactive,inactive,inactive,inactive,inactive,inactive,inactive,inactive,inactive,inactive,–,inactive,–,–,–,–
CCCCCCCCCCCCN1CCCCCC1=O,inactive,–,inactive,inactive,inactive,43.6 µM (active),inactive,–,–,–,inactive,–,–,–,–,–,–,–,–,–
CCOc1ccc(O)cc1,inactive,–,inactive,inactive,inactive,inactive,inactive,inactive,–,inactive,inactive,inactive,inactive,–,–,inactive,–,–,–,–
CCC(CC)Nc1ccc(C)c(C)c1,inactive,–,inactive,inactive,inactive,inactive,inactive,inactive,–,–,inactive,inactive,inactive,–,inactive,inactive,–,–,–,–
COc1cc2nc(N3CCN(C(=O)C4COc5ccccc5O4)CC3)nc(N)c2cc1OC (stereo not given),inactive,–,inactive,inactive,–,inactive,inactive,–,inactive,29.8 µM (active),inactive,–,–,–,–,–,–,–,–,–
CC(C)C[C@H]1C(=O)N2CCC[C@H]2[C@]2(O)O[C@](NC(=O)[C@@H]3C=C4c5cccc6[nH]c(Br)c(c56)C[C@H]4N(C)C3)(C(C)C)C(=O)N12,–,7.5 µM (active) and 10.4 µM (active),inactive,inactive,–,inactive,inactive,–,10.6 µM (active) and 7.34 µM (active),13.3 µM (active) and 16.4 µM (active),inactive,–,–,5.31 µM (active) and 11.6 µM (active),–,–,–,–,–,–
